{"source": "the supplement of paper PMC9446081", "note": "± gives the standard deviation of the averaged measurements.", "data": [{"biological_target": "MurC (UniProt C4ZRI6)", "sequence (C4ZRI6 whole entry, looked up)": "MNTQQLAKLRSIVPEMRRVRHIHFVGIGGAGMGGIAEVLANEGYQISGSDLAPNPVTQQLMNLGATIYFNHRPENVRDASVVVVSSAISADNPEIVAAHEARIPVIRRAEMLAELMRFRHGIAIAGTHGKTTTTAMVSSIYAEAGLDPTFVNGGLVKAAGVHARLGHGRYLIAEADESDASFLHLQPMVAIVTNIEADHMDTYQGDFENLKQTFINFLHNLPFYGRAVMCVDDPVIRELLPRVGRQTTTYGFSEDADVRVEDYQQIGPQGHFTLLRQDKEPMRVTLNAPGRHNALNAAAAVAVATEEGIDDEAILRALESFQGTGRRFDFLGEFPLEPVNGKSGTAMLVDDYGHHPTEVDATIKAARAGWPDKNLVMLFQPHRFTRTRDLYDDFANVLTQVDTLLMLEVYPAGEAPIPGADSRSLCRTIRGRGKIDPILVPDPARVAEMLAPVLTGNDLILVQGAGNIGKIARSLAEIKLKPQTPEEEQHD", "assay": "relative enzymatic activity vs untreated control (fraction); higher = less inhibition", "settings": "100 µM; incubation time: 2 h at 37 C", "procedure": "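In vitro enzymatic inhibition assays (ProFoldin kits) for 12 purified essential E. coli enzymes or complexes, each treated with 218 active antibacterial compounds at 100 µM for 2 h at 37°C. Read-outs were fluorescence or absorbance (phosphate detection, dye binding), converted to activity via standard curves and expressed relative to untreated DMSO controls.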", "values": [{"smiles": "CC1COc2c(N3CCN(C)CC3)c(F)cc3c(=O)c(C(=O)O)cn1c23", "note": "(stereo not given)", "relative enzymatic activity": "0.983 ± 0.042"}, {"smiles": "COC(=O)N/N=C/c1ccc([N+](=O)[O-])o1", "relative enzymatic activity": "1.01 ± 0.15"}, {"smiles": "CN(C)C1C(O)=C(C(N)=O)C(=O)C2(O)C(O)=C3C(=O)c4c(O)cccc4C(C)(O)C3CC12.Cl", "note": "(stereo not given)", "relative enzymatic activity": "1.05 ± 0.039"}, {"smiles": "CCCC[P+](CCCC)(CCCC)Cc1ccc(NC(=O)[C@@H](Cc2ccc3ccccc3c2)N=C(NC2CCCCC2)NC2CCCCC2)cc1", "relative enzymatic activity": "0.817 ± 0.36"}, {"smiles": "CCN1CCN(C(=O)NC(C(=O)NC2C(=O)N3C2SC(C)(C)C3C(=O)[O-])c2ccccc2)C(=O)C1=O.[Na+]", "note": "(stereo not given)", "relative enzymatic activity": "0.951 ± 0.086"}, {"smiles": "CN(C)C1C(O)=C(C(N)=O)C(=O)C2(O)C(O)=C3C(=O)c4c(O)ccc(Cl)c4C(O)C3CC12.Cl", "note": "(stereo not given)", "relative enzymatic activity": "1.021 ± 0.0019"}, {"smiles": "CCC=C(C(=O)NC1C(=O)N2C(C(=O)OCOC(=O)C(C)(C)C)=C(COC(N)=O)CSC12)c1csc(N)n1.Cl", "note": "(stereo not given)", "relative enzymatic activity": "0.843 ± 0.14"}, {"smiles": "Cc1ccc(S(=O)(=O)O)cc1.NC1CCN(c2nc3c(cc2F)c(=O)c(C(=O)O)cn3-c2ccc(F)cc2F)C1.O", "note": "(stereo not given)", "relative enzymatic activity": "0.988 ± 0.17"}, {"smiles": "N[C@@H](C(=O)N[C@@H]1C(=O)N2C(C(=O)O)=C(Cl)CC[C@H]12)c1ccccc1", "relative enzymatic activity": "0.967 ± 0.054"}, {"smiles": "CN1CCN(c2c(F)cc3c(=O)c(C(=O)O)cn4c3c2SCC4)CC1", "relative enzymatic activity": "0.895 ± 0.076"}, {"smiles": "CC(O)C1C(=O)N2C(C(=O)O)=C(SC3CNC(C(=O)N(C)C)C3)C(C)C12", "note": "(stereo not given)", "relative enzymatic activity": "0.359 ± 0.25"}, {"smiles": "CCCCCCCCCCCCCCCC[N+](C)(C)C", "relative enzymatic activity": "0.568 ± 0.56"}, {"smiles": "CO/N=C(\\C(=O)N[C@@H]1C(=O)N2C(C(=O)O)=C(CSc3nnnn3C)CS[C@H]12)c1csc(N)n1", "relative enzymatic activity": "1.05 ± 0.082"}, {"smiles": "NCCC(O)C(=O)NC1CC(N)C(OC2OC(CN)C(O)C(O)C2O)C(O)C1OC1OC(CO)C(O)C(N)C1O.O", "note": "(stereo not given)", "relative enzymatic activity": "1.0305 ± 0.00019"}, {"smiles": "CC1c2cccc(O)c2C(=O)C2=C(O)C3(O)C(=O)C(C(N)=O)=C(O)C(N(C)C)C3C(O)C21.Cl", "note": "(stereo not given)", "relative enzymatic activity": "1.02 ± 0.027"}, {"smiles": "CO/N=C(\\C(=O)N[C@@H]1C(=O)N2C(C(=O)O)=C(C[n+]3ccn4ncccc43)CS[C@H]12)c1nsc(N)n1", "relative enzymatic activity": "0.964 ± 0.082"}, {"smiles": "Nc1nc(/C(=N/O)C(=O)N[C@@H]2C(=O)N3C(C(=O)O)=C(/C=C4\\CCN([C@@H]5CCNC5)C4=O)CS[C@H]23)ns1", "relative enzymatic activity": "0.717 ± 0.24"}, {"smiles": "CCCCCCCCCCCCC[N+](C)(C)Cc1ccccc1", "relative enzymatic activity": "0.106 ± 0.027"}, {"smiles": "CON=C(C(=O)NC1C(=O)N2C(C(=O)[O-])=C(COC(N)=O)CSC12)c1ccco1.[Na+]", "note": "(stereo not given)", "relative enzymatic activity": "1.33 ± 0.083"}, {"smiles": "CN1CCN(c2cc3c(cc2F)c(=O)c(C(=O)O)cn3-c2ccc(F)cc2)CC1.Cl", "relative enzymatic activity": "0.9809 ± 0.0032"}, {"smiles": "CC(C)[C@@H](CC[C@@H](C)[C@H]1CC[C@H]2[C@@H]3[C@H](O)C[C@H]4C[C@@H](NCCCNCCCCNCCCN)CC[C@]4(C)[C@H]3CC[C@]12C)OS(=O)(=O)O", "relative enzymatic activity": "1.05 ± 0.014"}, {"smiles": "Cc1cn(C2CC(N=[N+]=[N-])C(CO)O2)c(=O)[nH]c1=O", "note": "(stereo not given)", "relative enzymatic activity": "1.01 ± 0.068"}, {"smiles": "CC1(C)SC2C(N3C(=O)C(c4ccccc4)NC3(C)C)C(=O)N2C1C(=O)[O-].[K+]", "note": "(stereo not given)", "relative enzymatic activity": "0.925 ± 0.025"}, {"smiles": "Cc1cc(C(C)(C)CC(C)(C)C)ccc1OCCOCC[N+](C)(C)Cc1ccccc1.[Cl-]", "relative enzymatic activity": "0.647 ± 0.59"}, {"smiles": "C=CC1=C(C(=O)O)N2C(=O)[C@@H](NC(=O)/C(=N/O)c3csc(N)n3)[C@H]2SC1", "relative enzymatic activity": "0.917 ± 0.017"}, {"smiles": "Cc1c(N)nc([C@H](CC(N)=O)NC[C@H](N)C(N)=O)nc1C(=O)N[C@H](C(=O)N[C@H](C)[C@@H](O)[C@H](C)C(=O)N[C@H](C(=O)NCCc1nc(-c2nc(C(=O)NCCCNCCCCN)cs2)cs1)[C@@H](C)O)[C@@H](O[C@@H]1O[C@@H](CO)[C@@H](O)[C@H](O)[C@@H]1O[C@@H]1O[C@H](CO)[C@@H](O)[C@H](OC(N)=O)[C@@H]1O)c1c[nH]cn1", "relative enzymatic activity": "1.006 ± 0.0098"}, {"smiles": "C=CC1=C(C(=O)O)N2C(=O)[C@@H](NC(=O)/C(=N\\O)c3csc(N)n3)[C@H]2SC1", "relative enzymatic activity": "1 ± 0.028"}, {"smiles": "CCOC(=O)CCC(=O)O[C@H]1[C@H](O[C@@H]2[C@@H](C)[C@H](O[C@H]3C[C@@](C)(OC)[C@@H](O)[C@H](C)O3)[C@@H](C)C(=O)O[C@H](CC)[C@@](C)(O)[C@H](O)[C@@H](C)C(=O)[C@H](C)C[C@@]2(C)O)O[C@H](C)C[C@@H]1N(C)C", "relative enzymatic activity": "1.05 ± 0.026"}, {"smiles": "CCn1cc(C(=O)O)c(=O)c2cc(F)c(N3CCNC(C)C3)c(F)c21.Cl", "note": "(stereo not given)", "relative enzymatic activity": "0.984 ± 0.05"}, {"smiles": "CC1CN(c2c(F)c(F)c3c(=O)c(C(=O)O)cn(C4CC4)c3c2F)CC(C)N1", "note": "(stereo not given)", "relative enzymatic activity": "0.891 ± 0.082"}, {"smiles": "O=C1OCCN1N=Cc1ccc([N+](=O)[O-])o1", "relative enzymatic activity": "1.03 ± 0.054"}, {"smiles": "NC(=O)NN=Cc1ccc([N+](=O)[O-])o1", "relative enzymatic activity": "1.05 ± 0.014"}, {"smiles": "CC1CN(c2c(F)c(N)c3c(=O)c(C(=O)O)cn(C4CC4)c3c2F)CC(C)N1", "note": "(stereo not given)", "relative enzymatic activity": "0.989 ± 0.12"}, {"smiles": "CON=C(C(=O)NC1C(=O)N2C(C(=O)[O-])=C(CSc3nc(=O)c([O-])nn3C)CSC12)c1csc(N)n1.O.O.O.[Na+].[Na+]", "note": "(stereo not given)", "relative enzymatic activity": "1.041 ± 0.0071"}, {"smiles": "CN(C)C1C(O)=C(C(N)=O)C(=O)C2(O)C(O)=C3C(=O)c4c(O)cccc4C(C)(O)C3C(O)C12.Cl", "note": "(stereo not given)", "relative enzymatic activity": "1.09 ± 0.081"}, {"smiles": "CN1CCN(c2c(F)cc3c(=O)c(C(=O)O)cn4c3c2OCN4C)CC1", "relative enzymatic activity": "0.954 ± 0.1"}, {"smiles": "O=C(Cn1cnnn1)NC1C(=O)N2C(C(=O)O)=C(CSc3nncs3)CSC12", "note": "(stereo not given)", "relative enzymatic activity": "1.06 ± 0.098"}, {"smiles": "NC(=O)[C@@H]1CC[C@@H]2CN1C(=O)N2OS(=O)(=O)O", "relative enzymatic activity": "1.04 ± 0.022"}, {"smiles": "O=C(NC(CO)C(O)c1ccc([N+](=O)[O-])cc1)C(Cl)Cl", "note": "(stereo not given)", "relative enzymatic activity": "1.04 ± 0.033"}, {"smiles": "COC1=C(OC)C(=O)C(CCCCCCCCCC[P+](c2ccccc2)(c2ccccc2)c2ccccc2)=C(C)C1=O", "relative enzymatic activity": "0.344 ± 0.24"}]}]}
